Source: PubChem BioAssay (NCI)
The panel holds about 83,000 compounds, 20% with a hit somewhere; the sample as a whole holds those more often.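 Testing used 96-well plates and a 48-hour single-concentration exposure. Example: -40 means 40% of the starting cells died.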 Calls of active or inactive are those of the source. How the source made its calls: active means growth percent below 10; inactive means the rest.

system: MDA-MB-468 breast; test: NCI-60 one-dose screen, 48 h (100 = growth as untreated, 0 = no growth, -100 = all killed); conditions: 10 µM unless noted

Row | SMILES | growth
1 | CC(=O)c1ccc(NC(=O)CSc2nnc(-c3cc(-c4ccc(C)cc4)nc4ccccc34)o2)cc1 | 95.4% (inactive)
2 | CC1=C(C)C(=O)C(Nc2ccc(C)cc2)=C(Br)C1=O | -4.77% (active)
3 | COc1cc2c(c(OC)c1OC)-c1ccc(NNC(N)=S)c(=O)cc1[C@@H](NC(C)=O)CC2 | -14.2% (active)
4 | N=C(N)c1ccc(-c2ccc(/C=C/c3ccccc3)s2)cc1 | -67.3% (active)
5 | CCN(CC)Cc1cc(Nc2ccnc3ccc(OC)cc23)ccc1O | -3.96% (active)
6 | CC(C1=C(CN(C(=O)Cc2cn(-c3ccccc3)nc2-c2ccc(Cl)cc2)C(C)C)Cc2ccccc21)c1ccccn1 (stereo unspecified) | 43.8% (inactive)
7 | C=C1C(=O)O[C@H]2[C@H]1CC/C(COC(=O)c1cc3cc(Cl)ccc3[nH]1)=C\CC[C@@]1(C)O[C@@H]21 | -59.6% (active)
8 | O=C(O)c1ccc(-n2cc(CNc3ccc(Oc4ccccc4)cc3)c(-c3ccccc3)n2)cc1 | 99.8% (inactive)
9 | COc1cccc(/C=C2\Oc3cc(OCCCN4CCCC4)ccc3C2=O)c1OC | 93.2% (inactive)
10 | COc1cc(C(=O)c2cc(C)c3[nH]c4ccc(O)cc4c3c2C)cc(OC)c1OC | -22.7% (active)
11 | COc1cc2c(=O)n(CCCN(C)C)c3c4cc5c(cc4ccc3c2cc1OC)OCO5 | 57.7% (inactive)
12 | COc1cc2c(Oc3ccc4[nH]c(C)cc4c3F)ncnc2cc1OCCCN1CCCC1 | 99.4% (inactive)
13 | COc1cc(C2C(C#N)=C(N)OC3=C2C(=O)c2ccccc2C3=O)cc(OC)c1O (stereo unspecified) | 106% (inactive)
14 | C[C@@H]1CC[C@@]2(OC1)O[C@H]1C[C@H]3[C@@H]4CC=C5C[C@@H](O[C@@H]6O[C@H](CO)[C@@H](O[C@@H]7O[C@@H](CO)[C@H](O)[C@H]7O)[C@H](O)[C@H]6O[C@@H]6O[C@@H](C)[C@H](O)[C@@H](O)[C@H]6O)CC[C@]5(C)[C@H]4CC[C@]3(C)[C@H]1[C@@H]2C | -40.3% (active)
15 | CCCNC(=O)Oc1ccc(/C(=C(\C)c2ccccc2)c2ccc(OCCN3CCCCC3)cc2)cc1 | 73.6% (inactive)
16 | CN(C)CCOc1nc2c3cc([N+](=O)[O-])ccc3nn2c2ccccc12 | 60.2% (inactive)
17 | CCn1c(SCC(=O)Nc2cc(C(F)(F)F)ccc2Cl)nc2ccccc2c1=O | 50.3% (inactive)
18 | NC1(N)C=CC2=C(C=C1)C1(N)C3=C(C=CC(N)(N)C=C3)N2C2(N)C3=C(C=CC(N)(N)C=C3)N1C1=C2C=CC(N)(N)C=C1 | 72.3% (inactive)

Row | SMILES | growth
19 | O=C(O)c1ccc2cccnc2c1O | -31.1% (active)
20 | CN(C)CCCNCc1ccc(-c2ccc(F)c(Cl)c2)o1 | -66.3% (active)
21 | C/C(=N\Nc1ccc(Cl)cn1)c1ccccn1 | -41% (active)
22 | COC(=O)c1c(C)nc(C)c2c1C(=O)C=C(NCc1ccccc1)C2=O | 53.9% (inactive)
23 | CN1CCN(CCCOc2ccc3nc(Nc4cc(Cl)cc(Cl)c4)ccc3c2)CC1 | -74.4% (active)
24 | CCCCCCCCCCCCNC(=O)N[C@H](C(=O)N[C@H]1/C=C/OCCNC(=O)/C=C/[C@H](C(C)C)NC1=O)C(C)C | 15.5% (inactive)
25 | O=C(CCCCCCC(=O)Nc1ccccc1)NO | 12.1% (inactive)
26 | N#Cc1cccc(CN2CCC3=C(C2)C(=O)N(Cc2ccc(Cl)cc2)C2=NCCN23)c1 | -14.9% (active)
27 | Cc1cc2c(cc1C)N(C(=O)CCl)CC(=O)N2 | -12.6% (active)
28 | COc1cc2c(cc1[N+](=O)[O-])-c1ccc([N+](=O)[O-])cc1/C2=N\O | 49.4% (inactive)
29 | COc1cc2nc(-c3ccc(Cl)cc3)cc(OCCCN3CCCC3)c2cc1OC | 43.5% (inactive)
30 | COC(=O)c1cncc(C(=O)Nc2ccc(-n3cnc4ccccc43)cc2)c1 | 101% (inactive)
31 | CCn1c(SCC(=O)c2ccc(Br)cc2)nnc1-c1cc2c([nH]c3ccccc32)c(-c2cccc(O)c2)n1 | 83.9% (inactive)
32 | C=CCNC(=O)c1ccc(OC)cc1 | 124% (inactive)
33 | COc1ccccc1NC(=O)c1sc2nc3c(cc2c1N)C(=O)CCC3 | 23.4% (inactive)
34 | CCOC(=O)c1cc(-c2ccc([N+](=O)[O-])cc2)n(-c2ccc(C(=O)O)c(O)c2)c1C | 58.8% (inactive)
35 | CC(=O)Nc1ccc(Sc2ccc(NC(C)=O)cc2)cc1 | 100% (inactive)
36 | N#C/C(C(=O)c1ccccc1)=C1/C(=O)Nc2ccccc21 | 121% (inactive)
